These results are taken from article PMC10812921, “Transcriptional Coactivator BOB1 (OBF1, OCA-B) Modulates the Specificity of DNA Recognition by the POU-Domain Factors OCT1 and OCT2 in a Monomeric Configuration”.

The first experiment addresses T1, POU2 (OCT2 POU domain) (human, UniProt P09086 175-386).
T1 sequence: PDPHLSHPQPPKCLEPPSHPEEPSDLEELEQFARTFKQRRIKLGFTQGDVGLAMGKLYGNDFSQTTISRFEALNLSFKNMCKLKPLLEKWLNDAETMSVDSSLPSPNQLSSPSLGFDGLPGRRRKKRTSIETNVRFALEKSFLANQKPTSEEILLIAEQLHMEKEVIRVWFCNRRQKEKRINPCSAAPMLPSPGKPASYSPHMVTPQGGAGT
Put plainly: EMSA-SELEX-seq; no BOB1; 20 mM Tris-HCl pH 7.6, 140 mM NaCl, 10% glycerol, 0.5 mM EDTA, 0.05% Triton X-100, 0.1 mg/mL BSA, 0.1 mg/mL poly(dI-dC), 5 mM DTT, room temperature, 20 min; high values mean tight binding. As to conditions: protein: recombinant; dsDNA, one strand shown. Summed up: (§1)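 In this selection, tagged POU-domain proteins from E. coli BL21, purified under denaturing conditions and renatured, were bound to a PCR-amplified double-stranded random 35-nt library with or without coactivator protein. Reactions held 30 ng protein, 300 ng library and, where used, 28 ng coactivator protein in 20 μL Tris–HCl pH 7.6 binding buffer for 20 min at RT. Complex bands were cut from native 6% PAGE, eluted and PCR-amplified over four rounds, then Illumina-sequenced, and binding preference is the percentage of sequenced 8-mers matching a motif pattern.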
Take AATTGAAA: the binding signal is 0.131 % of ANNNNAAN 8-mers.
Still for that read-out and setting: to ACCACAAC belongs 0.0132 % of ANNNNAAN 8-mers; to ACAGCAAC, 0.0155 % of ANNNNAAN 8-mers.
Still for that read-out and setting: the result for ACCGCAAG reads 0.0127 % of ANNNNAAN 8-mers; that for AGGGAAAG, 0.136 % of ANNNNAAN 8-mers; that for ACCATAAA, 0.0662 % of ANNNNAAN 8-mers.
In the case of ACACGAAG, the binding signal is 0.0196 % of ANNNNAAN 8-mers.
Still for that read-out and setting: the result for AACGCAAC reads 0.0201 % of ANNNNAAN 8-mers; that for ACCACAAG, 0.0178 % of ANNNNAAN 8-mers.
Same read-out and setting: the result for ACGCCAAG reads 0.0167 % of ANNNNAAN 8-mers.
On the same count and under the same terms, to ACTGCAAG belongs 0.0144 % of ANNNNAAN 8-mers; to AACCCAAG, 0.015 % of ANNNNAAN 8-mers.
Consider AGCACAAC, for which the binding signal was 0.0132 % of ANNNNAAN 8-mers.
The same measure, in the same setting: the result for ACCCTAAC reads 0.0121 % of ANNNNAAN 8-mers; that for AGACCAAT, 0.0219 % of ANNNNAAN 8-mers; that for ACCCCAAG, 0.0115 % of ANNNNAAN 8-mers.
On the same count and under the same terms, to ACCGGAAG belongs 0.0127 % of ANNNNAAN 8-mers.
The same measure, in the same setting: to ATTTAAAG belongs 0.185 % of ANNNNAAN 8-mers; to ATAGAAAT, 0.0961 % of ANNNNAAN 8-mers.
For the sequence ACAGCAAG, the binding signal was 0.0155 % of ANNNNAAN 8-mers.
With AAGCAAAA, the binding signal is 0.0898 % of ANNNNAAN 8-mers.
With ACTGCAAC, the binding signal is 0.0155 % of ANNNNAAN 8-mers.
On the same count and under the same terms, the result for AAGTCAAC reads 0.0236 % of ANNNNAAN 8-mers; that for AGAATAAT, 0.3 % of ANNNNAAN 8-mers; that for AGCTCAAC, 0.0132 % of ANNNNAAN 8-mers.
Still for that read-out and setting: to ATAGCAAT belongs 0.0495 % of ANNNNAAN 8-mers; to AGCTGAAA, 0.0293 % of ANNNNAAN 8-mers.
On the same count and under the same terms, the result for ATCTTAAG reads 0.0541 % of ANNNNAAN 8-mers; that for ACGCCAAC, 0.0115 % of ANNNNAAN 8-mers; that for AGCTTAAC, 0.0219 % of ANNNNAAN 8-mers.
For ACCGAAAC, the binding signal is 0.0132 % of ANNNNAAN 8-mers.
Still for that read-out and setting: to ACCTCAAG belongs 0.0127 % of ANNNNAAN 8-mers; to ACCCGAAC, 0.0109 % of ANNNNAAN 8-mers.
On the same count and under the same terms, to AGGCCAAA belongs 0.027 % of ANNNNAAN 8-mers; to ACACCAAC, 0.0127 % of ANNNNAAN 8-mers.

For a further experiment, the target named is POU1 (OCT1 POU domain);BOB1 (OBF1, OCA-B) (human;human, UniProt P14859;Q16633 260-458;1-256, |). Put plainly: EMSA-SELEX-seq; with BOB1 (ternary complex band); 20 mM Tris-HCl pH 7.6, 140 mM NaCl, 10% glycerol, 0.5 mM EDTA, 0.05% Triton X-100, 0.1 mg/mL BSA, 0.1 mg/mL poly(dI-dC), 5 mM DTT, room temperature, 20 min; high values mean tight binding. The settings on record: protein: recombinant;recombinant; copies: 1;1; dsDNA, one strand shown. In short, it runs like this: as §1
In the case of AATTGAAA, the binding signal is 0.114 % of ANNNNAAN 8-mers.
On the same count and under the same terms, the result for ACAGCAAC reads 0.014 % of ANNNNAAN 8-mers; that for ACCGCAAG, 0.0176 % of ANNNNAAN 8-mers.
On the same count and under the same terms, to ACCCAAAC belongs 0.0164 % of ANNNNAAN 8-mers; to AGGGAAAG, 0.222 % of ANNNNAAN 8-mers; to ACCATAAA, 0.0304 % of ANNNNAAN 8-mers.
On to ACACGAAG, for which the binding signal was 0.0176 % of ANNNNAAN 8-mers.
On the same count and under the same terms, the result for ACCACAAG reads 0.0113 % of ANNNNAAN 8-mers; that for ACTGCAAG, 0.016 % of ANNNNAAN 8-mers; that for AACCCAAG, 0.0144 % of ANNNNAAN 8-mers.
Take AGCCCAAC: the binding signal was 0.0105 % of ANNNNAAN 8-mers.
With AGACCAAT, the binding signal was 0.0261 % of ANNNNAAN 8-mers.
On the same count and under the same terms, the result for ACCCCAAG reads 0.0105 % of ANNNNAAN 8-mers.
On the same count and under the same terms, the result for ATTTAAAG reads 0.152 % of ANNNNAAN 8-mers; that for ATAGAAAT, 0.0878 % of ANNNNAAN 8-mers; that for ACAGCAAG, 0.0164 % of ANNNNAAN 8-mers.
On the same count and under the same terms, the result for AAGCAAAA reads 0.204 % of ANNNNAAN 8-mers; that for ACTGCAAC, 0.0199 % of ANNNNAAN 8-mers.
For the sequence AAGTCAAC, the binding signal is 0.0308 % of ANNNNAAN 8-mers.
Same read-out and setting: to AGAATAAT belongs 0.0948 % of ANNNNAAN 8-mers; to AGCTCAAC, 0.0101 % of ANNNNAAN 8-mers.
The same measure, in the same setting: to ATAGCAAT belongs 0.0445 % of ANNNNAAN 8-mers; to AGCTGAAA, 0.0261 % of ANNNNAAN 8-mers; to ATCTTAAG, 0.0503 % of ANNNNAAN 8-mers.
Still for that read-out and setting: the result for ACGCCAAC reads 0.0121 % of ANNNNAAN 8-mers.
For AGCTTAAC, the binding signal is 0.0195 % of ANNNNAAN 8-mers.
For ACCTCAAC, the binding signal is 0.0129 % of ANNNNAAN 8-mers.
Still for that read-out and setting: to ACCGAAAC belongs 0.0125 % of ANNNNAAN 8-mers; to ACCTCAAG, 0.0156 % of ANNNNAAN 8-mers.
On to AGGCCAAA, for which the binding signal was 0.0242 % of ANNNNAAN 8-mers.
For ACACCAAC, the binding signal is 0.0113 % of ANNNNAAN 8-mers.

Another experiment addresses T2, POU2 (OCT2 POU domain);BOB1 (OBF1, OCA-B) (human;human, UniProt P09086;Q16633 175-386;1-256, |).
T2 sequence 1: T1 sequence
T2 sequence 2: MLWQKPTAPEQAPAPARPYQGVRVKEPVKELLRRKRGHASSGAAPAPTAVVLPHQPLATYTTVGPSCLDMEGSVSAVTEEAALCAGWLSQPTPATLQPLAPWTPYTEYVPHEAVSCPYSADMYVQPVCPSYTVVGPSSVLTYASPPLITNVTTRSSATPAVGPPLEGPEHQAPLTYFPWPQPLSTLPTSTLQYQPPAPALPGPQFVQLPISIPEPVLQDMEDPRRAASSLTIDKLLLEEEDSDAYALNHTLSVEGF
The experiment is described as above. The settings on record: protein: recombinant;recombinant; copies: 1;1; dsDNA, one strand shown. In short, it runs like this: as §1
With AATTGAAA, the binding signal was 0.0817 % of ANNNNAAN 8-mers.
On the same count and under the same terms, to ACCCAAAC belongs 0.0107 % of ANNNNAAN 8-mers; to AGGGAAAG, 0.142 % of ANNNNAAN 8-mers; to ACCATAAA, 0.0264 % of ANNNNAAN 8-mers.
Same read-out and setting: to ACACGAAG belongs 0.0157 % of ANNNNAAN 8-mers.
The same measure, in the same setting: to AACGCAAC belongs 0.0182 % of ANNNNAAN 8-mers; to ACCGCAAC, 0.0157 % of ANNNNAAN 8-mers.
In the case of ACGCCAAG, the binding signal is 0.014 % of ANNNNAAN 8-mers.
For the sequence ACTGCAAG, the binding signal is 0.0107 % of ANNNNAAN 8-mers.
Still for that read-out and setting: the result for AGCACAAC reads 0.0124 % of ANNNNAAN 8-mers; that for ACCCTAAC, 0.0157 % of ANNNNAAN 8-mers; that for AGCCCAAC, 0.0124 % of ANNNNAAN 8-mers.
Same read-out and setting: to AGACCAAT belongs 0.033 % of ANNNNAAN 8-mers.
For the sequence ACCGGAAG, the binding signal was 0.0124 % of ANNNNAAN 8-mers.
Same read-out and setting: the result for ATTTAAAG reads 0.0759 % of ANNNNAAN 8-mers; that for ATAGAAAT, 0.0892 % of ANNNNAAN 8-mers.
On the same count and under the same terms, the result for AACCTAAC reads 0.0132 % of ANNNNAAN 8-mers; that for ACAGCAAG, 0.014 % of ANNNNAAN 8-mers; that for AAGCAAAA, 0.106 % of ANNNNAAN 8-mers.
Same read-out and setting: the result for AAGTCAAC reads 0.0272 % of ANNNNAAN 8-mers.
As for AGAATAAT, the binding signal was 0.122 % of ANNNNAAN 8-mers.
Regarding AGCTCAAC, the binding signal is 0.0231 % of ANNNNAAN 8-mers.
On the same count and under the same terms, to ATAGCAAT belongs 0.0487 % of ANNNNAAN 8-mers; to AGCTGAAA, 0.0239 % of ANNNNAAN 8-mers; to ATCTTAAG, 0.0438 % of ANNNNAAN 8-mers.
Same read-out and setting: the result for AGCTTAAC reads 0.0165 % of ANNNNAAN 8-mers; that for ACCTCAAC, 0.0107 % of ANNNNAAN 8-mers.
Same read-out and setting: the result for ACCCGAAC reads 0.0132 % of ANNNNAAN 8-mers; that for AGGCCAAA, 0.0281 % of ANNNNAAN 8-mers; that for ACACCAAC, 0.0107 % of ANNNNAAN 8-mers.
